Assay outcomes: PubChem, National Center for Advancing Translational Sciences (NCATS)
AmpC inh detg – inhibitors of E. coli AmpC beta-lactamase with detergent | Potency, µM (top dose mostly 114 µM), without a hit: at the top dose activity change, negative = inhibition, hits mostly inhibitors | AID 485294 | AmpC hydrolysis of nitrocefin, absorbance 480 nm, 0.01% Triton | hit rate 0.041% among 370,000;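 further: 0% = no-compound wells and -100% = no-enzyme wells; nearly all actives have a fitted effect of over 25% in size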
Target sequence (P00811 whole entry, looked up): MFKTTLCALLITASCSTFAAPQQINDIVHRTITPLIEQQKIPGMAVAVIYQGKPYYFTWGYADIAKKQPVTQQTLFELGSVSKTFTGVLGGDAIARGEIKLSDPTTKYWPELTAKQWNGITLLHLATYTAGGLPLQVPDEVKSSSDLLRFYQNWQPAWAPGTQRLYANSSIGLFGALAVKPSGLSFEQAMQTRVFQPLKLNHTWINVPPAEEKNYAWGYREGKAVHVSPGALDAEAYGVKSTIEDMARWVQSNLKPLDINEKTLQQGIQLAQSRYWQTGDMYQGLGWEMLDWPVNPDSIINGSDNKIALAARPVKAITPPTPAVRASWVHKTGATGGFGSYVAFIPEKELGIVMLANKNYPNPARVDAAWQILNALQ
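AmpC (5.3 nM in the dispensed reagent) in 20 mM phosphate pH 7.0 with 0.01% (detergent screen) or 0.0001% Triton X-100 was preincubated with compounds for 15 min at room temperature. Nitrocefin was then added from an 800 uM solution, and hydrolysis was followed at 480 nm.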
Sm TGR inh – blocks Schistosoma mansoni thioredoxin glutathione reductase | Q962Y6 | purified TGR, DTNB reduction, TNB absorbance 405 nm | Potency, µM (highest dose often 114 µM), for inactives: at the top dose activity change, negative = inhibition, hits mostly inhibitors | hit rate 3% among 360,000 | AID 485364; further: nearly all actives have a fitted effect of over 60% in size
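Kinetic colorimetric format: TGR-catalysed, NADPH-driven DTNB reduction monitored via TNB absorbance. Enzyme dispensed at 20 nM; compound exposure 15 min at room temperature before reaction start.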
AmpC no deterg – blocks E. coli AmpC beta-lactamase in detergent-free assay; Potency, µM (titrated, usually from 57.1 µM), without a hit: top-dose activity change, negative = inhibition, usual class: inhibitors; P00811; AmpC nitrocefin hydrolysis, absorbance 480 nm, 0.0001% Triton; hit rate 0.52% among 330,000;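 further: plate controls were no compound for no effect and no enzyme for full effect; nearly all actives have a fitted effect of over 20% in size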
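20 mM phosphate pH 7.0 + 0.01% (detergent screen) or 0.0001% Triton X-100; 5.3 nM AmpC reagent; cpd preinc 15 min RT; nitrocefin (800 uM stock) to start; A480 q20 s × 4 min; Activity was normalised to no-enzyme and no-compound control wells.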
* marks the source's active call; other numbers are inactive results; ? = inconclusive; / = no result given; [ ] = remark or other dose. Rows were chosen to be rich in hits. Some 3.3% of all compounds tested hit in one or more screens of this group. The call rests on the fitted dose curve; in most records, active means well fitted curve in the direction sought with a large enough effect; inconclusive means small, poorly fitted or top-dose-only effect, or another doubt; inactive means no such curve, though single readings can be large; an effect the other way counts as inactive or inconclusive. Unless noted, on the % scale 0 is the no-effect control and ±100 the full control effect; potency means the concentration at half of the fitted maximal effect.

SMILES | AmpC inh detg | Sm TGR inh | AmpC no deterg
N#CC1=C(N)C(C#N)(C#N)C(c2cccnc2)C2CCCC=C12 (configuration not stated) | -18.1% | -26.4% | -21.6%
COc1cccc(CCNC(=O)CC2C(=O)NCCN2Cc2ccc(C)o2)c1 (configuration not stated) | 4.6% | 50.1µM* | 52.2%
Cc1ccc(CNC(=O)c2c(-c3ccccc3Cl)noc2C)cc1 | 1.7% | -27.5% | 0.0%
N#Cc1c(-c2ccncc2)cc(-c2ccc(F)cc2)nc1N | 2.7% | -15.1% | -13.5%
CCOC(=O)C1=C(C)c2ccccc2OC1(C(=O)OCC)C(C)C (configuration not stated) | / | / | 22.6%
O=C(Cn1c(=O)n(Cc2nc(-c3ccccc3)no2)c(=O)c2cc3c(cc21)OCO3)Nc1ccc(Cl)cc1 | 27.4% | 6.8% | /
O=C(O)/C=C/C(=O)NNC(=O)c1ccccc1Br | -9.1% | 3.55µM* | -25.1%
Cc1ccc(-c2c(C#N)c(N)nc3c2CCCC3)o1 | 0.4% | 25.1µM* | -2.2%
CC(=O)c1ccc(NC(=O)CSc2nc(C3CCCC3)nc3c2c(=O)n(C)c(=O)n3C)cc1 | 10.9% | -1.3% | /
Cc1onc(-c2ccccc2Cl)c1C(=O)NCc1ccco1 | ? | 44.7µM* | -13.3%
CCOc1ccc2nc(SC3CC(=O)N(c4cccc(OC)c4)C3=O)sc2c1 (configuration not stated) | -14.1% | ? | 8.91µM*
Cc1nc([N+](=O)[O-])c(SCC(N)=O)n1Cc1ccccc1 | -4.3% | 0.0% | -11.6%
CCC(=O)N1CCc2cc(S(=O)(=O)NC(C(=O)NCc3ccc(OC)cc3)C(C)C)ccc21 (configuration not stated) | 1.5% | -2.0% | /
Cc1c(C)n(Cc2ccccc2)c2ccc(C(=O)N3CCN(c4ccccc4F)CC3)cc12 | 5.5% | 3.4% | /
O=C(COc1ccc(Cl)cc1)NCC(c1ccco1)S(=O)(=O)c1ccccc1 (configuration not stated) | -1.6% | ? | /
O=C(N/N=C(/CC(=O)c1cccs1)C(F)(F)F)c1ccc(O)cc1 | -5.8% | -12.7% | 7.94µM*
CCc1ccc(CNC(=O)C2CCCN(c3nn4cc(-c5ccc(F)cc5)nc4s3)C2)cc1 (configuration not stated) | 14.1% | 7.4% | /
Cc1ccc(N2C(=O)CSC23C(=O)Nc2ccccc23)cc1F (configuration not stated) | 8.3% | 7.7% | /
CS(=O)(=O)N1N=C(c2ccco2)CC1c1ccc(Cl)cc1Cl (configuration not stated) | -4.7% | 28.2µM* | 19.2%
Cc1ccc2[nH]c(=O)c(C(c3nnnn3Cc3ccccc3)N3CCc4ccccc43)cc2c1 (configuration not stated) | 1.5% | 20µM* | -22.0%
Cc1cc(C)c[n+](CC(=O)c2ccc(C)c([N+](=O)[O-])c2)c1 | ? | -17.4% | -22.0%
O=C(OCc1nnc(-c2ccc(Cl)cc2)o1)c1ccc(O)cc1 | -6.6% | -6.0% | -27.9%
Cc1ccc(N(CC(=O)N2CCN(c3cccc(C)c3C)CC2)S(=O)(=O)c2c(C)nn(C)c2C)cc1 | 0.8% | -1.1% | /
CCN(c1cc(C)cc(C)c1)S(=O)(=O)c1nnc(NC(=O)c2cccc(F)c2)s1 | 21.7% | -4.6% | /
O=C(Nc1ccc(Cl)c(C(F)(F)F)c1)C1CCN(S(=O)(=O)c2cccc3nonc23)CC1 | 15.4% | 0.9% | /
SMILES | AmpC inh detg | Sm TGR inh | AmpC no deterg
CCCCC(CC)Cn1c(Oc2ccccc2)nc2c1c(=O)n(C)c(=O)n2C (configuration not stated) | -2.5% | -2.8% | /
Cc1ccc(NC(=O)c2c(C)oc3ccc(O)c(CN4CCCCCC4)c23)cc1 | -3.6% | -17.5% | /
NC(=O)c1ccsc1NC(=O)c1ccc(N2CCCC2=O)cc1 | 4.6% | -11.2% | 7.94µM*
O=C(C1COc2ccccc2O1)N(Cc1cccnc1)c1nc2ccc(F)cc2s1 (configuration not stated) | 3.9% | 7.9% | /
O=C(N/C(=C\c1ccco1)C(=O)N1CCCC1CO)c1ccccc1 (configuration not stated) | -2.9% | 35.5µM* | -0.2%
CCN(c1ccccc1)S(=O)(=O)c1ccc(NC(=O)c2nc(S(C)(=O)=O)ncc2Cl)cc1 | 0.9% | 0.398µM* | -14.3%
COc1ccc(C(=O)NC(=S)Nc2ccc(N3CCCC3)cc2)cc1 | ? | -2.6% | -20.2%
CC(C)c1nnc(NC(=O)CCCCCN2C(=O)C3C4C=CC(C4)C3C2=O)s1 (configuration not stated) | ? | 7.2% | 16.2%
COc1cc(CN2CCNC(=O)C2CC(=O)O)cc(OC)c1 (configuration not stated) | 1.2% | -12.1% | -12.5%
CC1=C(C#N)C(=O)N(C2CCS(=O)(=O)C2)C(=O)/C1=C\c1ccco1 (configuration not stated) | -5.2% | 8.91µM* | -16.0%
Cc1oc2ccc(O)c(CN3CCN(C)CC3)c2c1C(=O)Nc1ccc(C(C)C)cc1 | 12.1% | 0.6% | /
Cc1ccc(CN2CCN(CC(=O)NCc3ccccc3Cl)C2=O)cc1 | -0.1% | 0.9% | /
Cc1cc(C(=O)CSc2nnc(N)s2)c(C)n1CCc1ccc(Cl)cc1 | ? | 0.0% | -52.0%
CCn1c(Cc2c(C)[nH]c3ccccc23)nnc1SCC(N)=O | -0.5% | 44.7µM* | -5.9%
C=C1CCC2[C@](C)(CO)[C@H](O)CC[C@@]2(C)[C@@H]1/C=C/C1=CCOC1=O (some centres not stated) | -4.6% | ? | -4.8%
CCOC(=O)COc1ccc(C)cc1C(=O)c1ccn2nc(-c3ccc(F)cc3)cc2n1 | -1.9% | -1.2% | /
COc1cc(OC)cc(-c2c(C#Cc3ccsc3)c3cc(-c4ccc(C(N)=O)cc4)ccc3n2C)c1 | 1.8% | 28.2µM* | -32.2%
O=C(Nc1nc2n(n1)C(c1ccccc1)C=C(c1ccc(Cl)cc1)N2)c1ccco1 (configuration not stated) | 9.0% | 14.1µM* | /
CC(C)c1ccc(NC(=O)CN2C(=O)CCc3cc(S(=O)(=O)N4CCOCC4)ccc32)cc1 | -2.6% | 1.1% | /
CCN(CC)S(=O)(=O)c1ccc(OC)c(NC(=O)c2sc3ccccc3c2Cl)c1 | 32.1% | 7.2% | /
Cc1ccc(-n2c(C)cc(C(=O)CN3CCCCC3)c2C)cc1 | 1.7% | -3.8% | -11.3%
O=C1CC(c2nc3ccccc3n2CCCCOc2ccccc2)CN1c1ccccc1Cl (configuration not stated) | 24.0% | -2.2% | /
COc1ccc(N(CC(=O)N/N=C/c2ccco2)S(=O)(=O)c2ccccc2)cc1 | 0.0% | 28.2µM* | -48.3%
Cn1cc(S(=O)(=O)N2CCCC2)cc1C(=O)Nc1ccc(F)cc1F | -3.1% | 0.0% | /
OCCN1CCN(Cc2cc(Cl)c3cccnc3c2O)CC1 | -11.2% | 44.7µM* | -2.8%
SMILES | AmpC inh detg | Sm TGR inh | AmpC no deterg
CN(Cc1ccccc1)S(=O)(=O)c1ccc(-c2cnc(C3CC3)o2)cc1 | -3.8% | 6.5% | /
Cc1nc2ccc(NC(=O)c3ccc(Cl)c([N+](=O)[O-])c3)cc2s1 | -2.7% | -9.7% | -18.2%
Cc1ccc2nc(-c3cccs3)c(Nc3c(C)cccc3C)n2c1 | 16.2% | 3.9% | /
O=C(N/N=C/c1ccc(OCc2ccccc2)cc1)c1ccncc1 | -4.6% | -3.1% | -6.0%
C=CCn1c(N)cc(=O)nc1SCC(=O)N1CCN(c2ccc(F)cc2)CC1 | 4.7% | 28.2µM* | -0.1%
O=C1N/C(=C/c2ccc(N3CCOCC3)cc2)C(=O)N1Cc1ccc(F)cc1 | -1.2% | -17.1% | -13.2%
CCn1c(Cc2c(C)[nH]c3ccccc23)nnc1SCC(=O)NCc1ccccc1 | -12.4% | ? | 32.5%
CC(=O)N1CCOc2cc(S(=O)(=O)Nc3c(C)cccc3C(C)C)c(Cl)cc21 | 19.1% | 79.4µM* | 120.2%
